Potency data for 93 molecules are collected here from PubChem BioAssay AID504465 (National Center for Advancing Translational Sciences (NCATS), 2011).

In all, about 2,100 compounds went through this assay and about 210 (10%) were called active. Not shown: some 53% with an inconclusive outcome. Calls come from the whole dose curve; as a rule, active = well fitted inhibition curve with a large enough effect; inconclusive = small, poorly fitted or top-dose-only effect, or effect the other way; inactive = no such curve, though single readings can be large or run the other way. The list shows a part of the results. Entries that show only a call come without a potency.
Potency is the fitted concentration of half-maximal effect.

This assay in a line: IN Cell qHTS Assay for Inhibitors of the mTORC1 Signaling Pathway in MEF (Tsc2-/-, p53-/-) Cells: Sytravon. Note: nearly all actives have a fitted effect of over 60% in size. The conditions noted are these: phospho-rpS6 immunofluorescence, 24 h; series mostly up to 38.3 µM. Summed up: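 Immunofluorescence of rpS6 phosphorylation (Ser235/236) in mouse embryonic fibroblasts lacking Tsc2 and p53, after 24 h compound exposure; Hoechst-normalized signal imaged, each well scored as % active cells relative to rapamycin (7.5 nM) and DMSO controls.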
(Quantitative high-throughput screening tests each substance at several concentrations.)
For the molecule `CC(=O)c1ccc(N2CCN(c3ncnc4c3c(-c3ccccc3)cn4-c3cccc(C)c3)CC2)cc1`, the Potency result is “inactive”.

Consider `CC(=O)c1ccc(C(=O)N(CCCN(C)C)c2nc3c(C)c(C)ccc3s2)cc1`, for which the Potency is 14.7 µM (active).

In the case of `CC(=O)c1ccc(NC(=O)CC2Nc3cccc4cccc(c34)NC2=O)cc1` (stereo not drawn), the Potency result was “inactive”.

For the molecule `COc1cccc(NC(=O)C2CCC(CNS(=O)(=O)c3csc(C(N)=O)c3)CC2)c1` (stereo not drawn), the Potency result was “inactive”.

In the case of `CCC1CCCCN1CCCNC(=O)c1cc2c(Cl)nc3ccccc3c2s1` (stereo not drawn), the Potency was 14.7 µM (active).

`O=C(Nc1ccc(F)c(Cl)c1)c1cc(S(=O)(=O)N2CCCc3ccccc32)ccc1F`: the Potency entry is “inactive”.

As for `COc1ccccc1N1CCN(C(=O)CSc2nc3ccccc3nc2Cc2ccc(C)cc2)CC1`, the Potency result was “inactive”.

For `CCOC(=O)c1c(NC(=O)c2ccc(S(=O)(=O)N3CCCC(C)C3)cc2)sc2c1CCN(C(C)C)C2` (stereo not drawn), the Potency result was “inactive”.

Consider `CC(C)OCCCN1C(=O)c2[nH]nc(-c3ccccc3O)c2C1c1ccc(OCc2ccccc2)cc1` (stereo not drawn), for which the Potency was 18.5 µM (active).

For the molecule `Cc1cccc(OCC(=O)Nc2ccccc2OCc2cc(=O)n3ccccc3n2)c1`, the Potency result was “inactive”.

Consider `O=C(Cn1c(=O)c2ccccc2n(CC(=O)Nc2ccc(Cl)cc2)c1=O)NCCc1ccccc1`, for which the Potency was 14.7 µM (active).

For `CCCCOc1ccc(CN2C(=O)C(=O)c3cc(Br)cc(C)c32)cc1OC`, the Potency is 5.85 µM (active).

Regarding `O=C(Cn1cc(SCc2ccccc2)c2ccccc21)N1CCCCC1`, the Potency result was “inactive”.

Regarding `CCOc1ccc(-n2c(-c3ccccc3)c(C)n3c4c(=O)n(C)c(=O)n(C)c4nc23)cc1`, the Potency result is “inactive”.

For the molecule `Cc1ccc(N=C2NC(=O)CC(C(=O)Nc3cc(C(F)(F)F)ccc3Cl)S2)cc1` (stereo not drawn), the Potency entry was “inactive”.

On to `Cc1nnc(NC(=O)c2nc(S(=O)(=O)Cc3ccccc3)ncc2Cl)s1`, for which the Potency was 16.5 µM (active).

For `Cc1c(Cl)cccc1NC(=O)c1ccc2c(c1)nnn2C1CCCC1`, the Potency entry is “inactive”.

Take `CC(C)c1ccc(C2CC(=O)Nc3cc4c(cc32)OCCO4)cc1` (stereo not drawn): the Potency result is “inactive”.

For the molecule `CC(=O)N1CCOc2cc(S(=O)(=O)Nc3c(C)cccc3C(C)C)c(Cl)cc21`, the Potency result was “inactive”.

With `CC1CCCCN1CC(=O)N1CCCc2c1c(=O)oc1ccc(OCc3ccccc3)cc21` (stereo not drawn), the Potency was 13.1 µM (active).

In the case of `O=C(CCCn1c(=O)c2ccccc2n(Cc2cccc(Cl)c2)c1=O)NCCc1ccc(Cl)cc1`, the Potency result is “inactive”.

For `O=C(Nc1ccc(Br)cc1F)c1cc(S(=O)(=O)NC2CCCC2)ccc1F`, the Potency result is “inactive”.

As to `CC1=C(C(=O)Nc2ccccc2C)C(c2cccs2)n2nc(SCc3ccccc3)nc2N1` (stereo not drawn), the Potency result is “inactive”.

`O=C(Nc1ccc(F)cc1)Nc1nnc(SCC(=O)N2CCCCC2)s1`: the Potency entry was “inactive”.

Turning to `CCCCS(=O)(=O)c1oc(-c2cccs2)nc1S(=O)(=O)c1ccccc1`, the Potency is 0.585 µM (active).

Regarding `COc1ccc(NC(=O)CCS(=O)(=O)c2nc(-c3cccs3)cc(C(F)(F)F)n2)cc1`, the Potency entry was “inactive”.

For `Cc1cccc(NC(=O)Cn2nc(-c3ccc(Cl)cc3)c3ccccc3c2=O)c1`, the Potency entry was “inactive”.

For the molecule `O=S(=O)(c1ccc(Cl)cc1)c1nc(-c2ccco2)oc1SCc1ccccc1F`, the Potency result is “inactive”.

On to `CCc1ccc(NC(=O)C2CCC(CNS(=O)(=O)c3ccc4c(c3)CC(C)N4C(C)=O)CC2)cc1` (stereo not drawn), for which the Potency result is “inactive”.

For `COc1ccc(Br)c(C(=O)Nc2cc3c(cc2N2CCCC2)n(C)c(=O)c(=O)n3C)c1`, the Potency entry is “inactive”.

For `Cc1c(Cl)cccc1NC(=O)NCc1c(-n2cccc2)sc2c1CCCC2`, the Potency result is “inactive”.

As for `CCOc1ccccc1NC(=O)Cn1ccn(Cc2ccc(C)cc2)c(=O)c1=O`, the Potency entry was “inactive”.

As to `COc1ccccc1CN1CCC(CNC(=O)c2cnn(-c3ccccc3Cl)c2C2CCN(C(=O)OC(C)(C)C)CC2)CC1`, the Potency result was “inactive”.

For the molecule `CCCc1nn2c(=O)cc(COC(=O)c3cccc(NC(=O)c4ccc(OCC)cc4)c3)nc2s1`, the Potency result was “inactive”.

Regarding `Cc1ccc(C2c3c(-c4cc(C)ccc4O)n[nH]c3C(=O)N2Cc2ccco2)cc1` (stereo not drawn), the Potency entry was “inactive”.

As for `Cc1cc(Cl)ccc1NC(=O)CN1C(=O)C(=O)c2ccccc21`, the Potency is 2.07 µM (active).

`COc1ccc2nc(C)cc(Nc3ccc(Cl)c(Cl)c3)c2c1`: the Potency was 13.1 µM (active).

`CC(C)CN(CC(C)C)c1nnc(NC(=O)Nc2cccc(C(F)(F)F)c2)s1`: the Potency entry is “inactive”.

As to `CCCCN1C(C(=O)c2ccccc2)=C(OC(C)=O)c2ccccc2S1(=O)=O`, the Potency entry was “inactive”.

Consider `O=C(NCc1ccc(Cl)cc1Cl)c1cccc(N2CCCS2(=O)=O)c1`, for which the Potency result is “inactive”.

`Cc1ccccc1NC(=O)Cn1c(=O)n(CCCCCC(=O)NCc2ccc3c(c2)OCO3)c(=O)c2sccc21`: the Potency result is “inactive”.

`Cc1cccc(N2CCN(c3ncnc4c3nc3n4CCCCC3)CC2C)c1` (stereo not drawn): the Potency was 14.7 µM (active).

`CCCC(=O)Nc1cccc(-c2cn3c(C)csc3n2)c1`: the Potency entry was “inactive”.

`COc1ccc(-c2ccc3c(N)c(C(=O)Nc4ccc(C(F)(F)F)cc4)sc3n2)cc1OC`: the Potency was 0.233 µM (active).

Turning to `Cc1ccc(CN(Cc2ccco2)C(=O)COc2c(C)cc(C)cc2C)cc1`, the Potency result is “inactive”.

As for `COc1ccccc1NC(=O)Cn1c(SCC(=O)Nc2ccc(F)cc2)nc2ccccc21`, the Potency entry was “inactive”.

For the molecule `Cc1cccc(C)c1NC(=O)c1cc(S(=O)(=O)N2CCCc3ccccc32)ccc1F`, the Potency entry was “inactive”.

As for `CCOc1ccccc1CC1C(=O)Nc2ccc(Br)cc21` (stereo not drawn), the Potency entry was “inactive”.

`CCCCN(C)CCCNC(=O)C1CCN(c2nc3ccc(CC)cc3s2)CC1`: the Potency was 5.21 µM (active).

As for `Cc1cccc(NC(c2ccccc2C)c2ccc3ccc(C)nc3c2O)n1` (stereo not drawn), the Potency result is “inactive”.

Take `CCCCN(CC)CCCNC(=O)c1ccc2c(c1)N(Cc1ccc(C)cc1)C(=O)c1ccccc1S2`: the Potency entry was “inactive”.

As for `CCc1ccc(NS(=O)(=O)c2ccc3[nH]c4c(c3c2)CCCCCC4)cc1`, the Potency result was “inactive”.

On to `CC(C)S(=O)(=O)c1oc(-c2ccc(F)cc2)nc1S(=O)(=O)c1ccc(F)cc1`, for which the Potency is 0.826 µM (active).

Regarding `CN1CCN(C2(CNC(=O)COc3ccc(C(C)(C)C)cc3)CCCCC2)CC1`, the Potency was 14.7 µM (active).

For the molecule `COc1cccc(-n2c(SCC(=O)Nc3c(C)cc(C)cc3C)nc3c([nH]c4ccccc43)c2=O)c1`, the Potency entry is “inactive”.

With `CCOc1ccc(-c2cc(CCCC(=O)NCCc3ccc(OC)c(OC)c3)no2)cc1`, the Potency result was “inactive”.

In the case of `Cc1ccccc1CS(=O)(=O)c1ncc(Cl)c(C(=O)Nc2nnc(C(C)C)s2)n1`, the Potency was 13.1 µM (active).

As for `Cc1cccc(-n2cnc3cc(C(=O)NC4CCCCCC4)ccc32)c1`, the Potency result is “inactive”.

As to `Cc1ccc(C)c(CN2C(=O)c3ccccc3S(=O)(=O)c3ccc(C(=O)NCCCN4CCCC(C)C4)cc32)c1` (stereo not drawn), the Potency was 5.21 µM (active).

Consider `CCOc1cccc(NC(=O)CSc2ncc(-c3ccc(Cl)cc3)[nH]2)c1`, for which the Potency entry was “inactive”.

Consider `FC(F)(F)c1ccc(C2=Nc3ccccc3NC(c3cccs3)=N2)cc1`, for which the Potency result was “inactive”.

Consider `CCS(=O)(=O)N1CC(=O)N(c2ccc(Cl)cc2C)C(C)(C(=O)NC2CCCCC2)C1` (stereo not drawn), for which the Potency result is “inactive”.

As to `CCOc1ccccc1C(=O)N(Cc1ccco1)Cc1ccccc1F`, the Potency result was “inactive”.

Regarding `CCOc1ccccc1NC(=O)CN1C(=O)C(=O)c2ccccc21`, the Potency entry was “inactive”.

Turning to `COc1ccc(C2C(C(=O)Nc3ccccc3)=C(C)Nc3nc(-c4ccc(Cl)cc4)nn32)cc1` (stereo not drawn), the Potency was 13.1 µM (active).

Turning to `CCN1CCN(c2cc(C)c3cc(NC(=O)c4cc(Cl)ccc4OC)ccc3n2)CC1`, the Potency is 2.93 µM (active).

As to `COc1ccc(NC2=C(c3ccc(C(F)(F)F)cc3)C(=O)c3ccccc32)cc1`, the Potency result was “inactive”.

For the molecule `O=S(=O)(c1ccc(-c2csc(=Nc3ccc(OC(F)(F)Cl)cc3)n2CCCO)cc1)N1CCCC1`, the Potency was 1.85 µM (active).

Turning to `Cc1ccc(-c2nc(-c3cccs3)c(-c3cccs3)[nH]2)cc1`, the Potency entry was “inactive”.

With `O=S(=O)(c1ccccc1F)N1CCC(Oc2ccc(-n3cnnn3)cc2)CC1`, the Potency result is “inactive”.

As for `O=C(Cn1c(=O)c2cccn2c2ccc(F)cc21)NCc1cccc(Cl)c1`, the Potency result was “inactive”.

Regarding `CC1=Nc2cc(C(=O)NC(C)C)ccc2Sc2ccc(C)cc21`, the Potency result was “inactive”.

On to `CCCS(=O)(=O)N1CC(=O)N(c2ccccc2C)C(C)(C(=O)NC2CCCC2)C1` (stereo not drawn), for which the Potency result was “inactive”.

On to `Cc1ccc(NC(=O)Cc2coc3ccc(C(C)C)cc23)cc1Cl`, for which the Potency entry was “inactive”.

`CCCC1=Nc2cc(C(=O)NCCOC)ccc2Sc2ccccc21`: the Potency result was “inactive”.

On to `COCCn1c(=O)[nH]c2cc(C(=O)N3CCN(c4ccc(Cl)cc4)CC3)ccc2c1=O`, for which the Potency entry was “inactive”.

As to `COCc1oc2ccc(NS(=O)(=O)c3ccc(C)cc3)cc2c1C(=O)OC`, the Potency entry was “inactive”.

For the molecule `COc1ccc(NC(=O)CSc2nc(-c3ccco3)cc(C(F)(F)F)n2)cc1Cl`, the Potency result is “inactive”.

On to `CCOc1ccc(OCC)c(NC(=O)Cn2nc(CC)n3c(cc4sccc43)c2=O)c1`, for which the Potency entry was “inactive”.

Take `CCC(C)NC(=O)c1ccc2c(c1)N=C(C)c1cc(C)ccc1S2` (stereo not drawn): the Potency entry was “inactive”.

Turning to `COc1ccc(CNc2oc(/C=C/c3cc(OC)c(OC)c(OC)c3)nc2C#N)cc1`, the Potency entry was “inactive”.

As for `COC(=O)c1c(NC(=O)c2ccc(S(=O)(=O)N3CCC(C)CC3)cc2)sc2c1CCN(C)C2`, the Potency entry was “inactive”.

Turning to `COc1ccc(NC(=O)c2c(NCc3ccc(C)o3)sc3c2CCCCC3)c(OC)c1`, the Potency result was “inactive”.

On to `Cc1cccc(OCC(=O)N(Cc2ccc(C(C)(C)C)cc2)Cc2ccco2)c1`, for which the Potency result is “inactive”.

In the case of `Cc1ccccc1NC(=O)CSc1nc2ccc(NC(=O)c3ccccc3)cc2s1`, the Potency entry was “inactive”.

Turning to `CC1CCCCN1S(=O)(=O)c1cc2c(=O)nc3ccccn3c2cc1Cl` (stereo not drawn), the Potency result was “inactive”.

With `COc1cccc(NC(=O)Nc2ccc3nc(N4CCN(C)CC4)cc(C)c3c2)c1`, the Potency entry was “inactive”.

Consider `c1ccc(N2CCN(c3ncnc4c3nc3n4CCCCC3)CC2)cc1`, for which the Potency result was “inactive”.

`CCc1ccc(NC(=O)c2ccc(F)c(S(=O)(=O)NCc3ccc(Cl)c(Cl)c3)c2)cc1`: the Potency result was “inactive”.

Regarding `Cc1cc(C)c2c(=O)c3c(oc2c1)C(=O)N(Cc1ccc(F)cc1)C3c1cccc(O)c1` (stereo not drawn), the Potency result was “inactive”.

With `CCCC1=Nc2cc(C(=O)NCCc3ccccc3)ccc2Sc2ccc(C)cc21`, the Potency result is “inactive”.

As for `CCCN1CCN(CCCNC(=O)c2ccc3c(c2)sc2nc(-c4ccc(OCC)cc4)cn23)CC1`, the Potency was 1.85 µM (active).

In the case of `COc1cc2c(cc1OC)n(CC(=O)Nc1ccc(C)cc1C)c(=O)n1nc(-c3ccccc3)nc21`, the Potency entry was “inactive”.
